The structures appear in SMILES notation. Records with an inconclusive call do not appear. Entries that show only a call come without a potency. Activity calls are given as the source filed them. Calls follow the shape of the dose curve; as a rule, active = well fitted inhibition curve with a large enough effect; inconclusive = small, poorly fitted or top-dose-only effect; inactive = no such curve, though single readings can be large or run the other way.

The assay deals with Zika virus NS2B-NS3 protease (linked construct). Nature of the assay: Primary screen NINDS Rhodamine qHTS for Zika virus inhibitors (AID 1347160). Also: nearly all actives have a fitted effect of over 55% in size. The settings on record: purified NS2B-NS3 protease, Rhodamine110 substrate fluorescence; series mostly up to 57.1 µM. In a few lines: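 Kinetic fluorescence (Ex 480 nm, Em 540 nm) over 15 min with 1.5 microM Rhodamine110 peptide and 25 nM linked protease.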
With `C=C(C(=O)O)C1CC2=C(C)CCCC2(C)C[C@@H]1O` (stereo partly drawn), the Potency result is “inactive”.

For `C=CCC1=C[C@]2(OC)[C@H](C)[C@@H](c3ccc(O)c(OC)c3)O[C@]2(OC)CC1=O`, the Potency entry was “inactive”.

On to `C=C1CCC2C(C)(C(=O)O)CCCC2(C)C1CC/C(=C\CO)CO` (stereo not drawn), for which the Potency entry was “inactive”.

For the compound `COc1c2c(c(C)c3c1C(=O)OC3)OC1(C)CC(O)C(C(C)(C)O)C(C)(CCC(=O)O)C1C2` (stereo not drawn), the Potency result was “inactive”.

For the compound `CN1c2ccccc2C(=O)N2CCC3c4ccccc4NC3C21` (stereo not drawn), the Potency entry was “inactive”.

For the compound `O=C(CCc1nnc2n(Cc3ccc(Cl)cc3)c(=O)c3ccccc3n12)NCCC1=CCCCC1`, the Potency entry is “inactive”.

With `CC1CC2OC3(OC2C(C)(C)O)C1C1(C)CCC24CC25CCC(O[C@@H]2OC[C@@H](O)[C@H](O)[C@H]2O)C(C)(C)C5CC=C4C1(C)C3O` (stereo partly drawn), the Potency result is “inactive”.

In the case of `CC1CC[C@]2(C(=O)O)CC[C@]3(C(=O)O)C(=CCC4[C@@]5(C)CC[C@H](OC6OC(C)C(O)C(OC7OC(CO)C(O)C(O)C7O)C6O)C(C)(C)C5CC[C@]43C)C2C1C` (stereo partly drawn), the Potency result is “inactive”.
